# Reference: article PMC7862700, “An all-to-all approach to the identification of sequence-specific readers for epigenetic DNA modifications on cytosine”
# What was measured:
# Assay in all cases: DAPPL (digital affinity profiling via proximity ligation, sequencing); 10 mM Tris-HCl pH 7.5, 50 mM NaCl, 1 mM DTT, 4% glycerol, room temperature, 30 min; GST-TFs on glutathione beads, 16-mer random dsDNA library, 0.1% formaldehyde crosslink after washing; high values mean tight binding
# FEV = target: T1, FEV (Homo sapiens, UniProt Q99581 1-238); conditions: protein: recombinant; tags: N-terminal GST; dsDNA, one strand shown
# T1 sequence: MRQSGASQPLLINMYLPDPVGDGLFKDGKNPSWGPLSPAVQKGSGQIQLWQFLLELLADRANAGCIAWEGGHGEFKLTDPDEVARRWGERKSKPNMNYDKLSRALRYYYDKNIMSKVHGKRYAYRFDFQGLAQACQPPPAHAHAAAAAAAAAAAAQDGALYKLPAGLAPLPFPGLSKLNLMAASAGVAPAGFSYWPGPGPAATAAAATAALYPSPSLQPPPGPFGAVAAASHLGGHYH
# Outline: (§1)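 A tag-only sample was pooled with DNA-barcoded human transcription factors that had been expressed in yeast as GST fusions and captured on glutathione beads. The pools were incubated for 30 min at room temperature with 200 nmole of a random double-stranded 16-mer DNA library in Tris/NaCl/DTT/glycerol buffer, then washed, crosslinked with 0.1% formaldehyde, proximity-ligated (BsaI/T4 ligase, 1 h, 37 °C), PCR-amplified and sequenced on an Illumina NextSeq500. Binding signal is each hexamer's read frequency for a factor divided by its frequency for the tag-only sample.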
# ETV5 = ETV5 (Homo sapiens, UniProt P41161 1-510); conditions: protein: recombinant; tags: N-terminal GST; dsDNA, one strand shown
# ETV5, sequence (P41161 whole entry): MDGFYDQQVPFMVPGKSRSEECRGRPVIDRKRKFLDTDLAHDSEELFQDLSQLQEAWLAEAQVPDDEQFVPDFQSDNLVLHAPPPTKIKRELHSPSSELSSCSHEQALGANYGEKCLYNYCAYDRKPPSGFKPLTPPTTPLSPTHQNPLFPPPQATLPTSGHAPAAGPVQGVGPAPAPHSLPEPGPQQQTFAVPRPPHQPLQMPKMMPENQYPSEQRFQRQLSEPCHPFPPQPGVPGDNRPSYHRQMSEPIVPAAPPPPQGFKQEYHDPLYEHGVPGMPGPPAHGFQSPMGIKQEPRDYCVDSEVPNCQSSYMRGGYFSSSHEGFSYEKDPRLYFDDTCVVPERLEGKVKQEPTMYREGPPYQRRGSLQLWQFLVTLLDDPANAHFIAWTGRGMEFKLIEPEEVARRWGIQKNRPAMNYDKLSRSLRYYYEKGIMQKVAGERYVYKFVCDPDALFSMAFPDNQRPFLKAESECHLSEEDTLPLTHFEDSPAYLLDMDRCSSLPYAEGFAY
# Outline: as §1
# HSF1 = HSF1 (Homo sapiens, UniProt Q00613 1-529); conditions: protein: recombinant; tags: N-terminal GST; chain copies: 3; dsDNA, one strand shown
# HSF1, sequence (Q00613 whole entry): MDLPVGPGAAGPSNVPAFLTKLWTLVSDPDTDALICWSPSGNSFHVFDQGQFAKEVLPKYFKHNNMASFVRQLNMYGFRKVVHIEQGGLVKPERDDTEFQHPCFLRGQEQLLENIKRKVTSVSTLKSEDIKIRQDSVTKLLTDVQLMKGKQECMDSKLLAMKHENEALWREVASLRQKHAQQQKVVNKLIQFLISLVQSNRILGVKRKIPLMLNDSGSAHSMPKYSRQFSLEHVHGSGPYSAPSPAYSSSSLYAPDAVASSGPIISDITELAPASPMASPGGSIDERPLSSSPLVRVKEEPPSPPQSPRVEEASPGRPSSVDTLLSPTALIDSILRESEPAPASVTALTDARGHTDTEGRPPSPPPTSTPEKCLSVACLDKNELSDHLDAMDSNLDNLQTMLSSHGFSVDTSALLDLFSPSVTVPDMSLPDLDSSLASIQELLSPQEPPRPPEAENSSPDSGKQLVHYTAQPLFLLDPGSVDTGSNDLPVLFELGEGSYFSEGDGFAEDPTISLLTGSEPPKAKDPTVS
# Outline: as §1
# SPIC = target: T2, SPIC (Homo sapiens, UniProt Q8N5J4 1-248); conditions: protein: recombinant; tags: N-terminal GST; dsDNA, one strand shown
# T2 sequence: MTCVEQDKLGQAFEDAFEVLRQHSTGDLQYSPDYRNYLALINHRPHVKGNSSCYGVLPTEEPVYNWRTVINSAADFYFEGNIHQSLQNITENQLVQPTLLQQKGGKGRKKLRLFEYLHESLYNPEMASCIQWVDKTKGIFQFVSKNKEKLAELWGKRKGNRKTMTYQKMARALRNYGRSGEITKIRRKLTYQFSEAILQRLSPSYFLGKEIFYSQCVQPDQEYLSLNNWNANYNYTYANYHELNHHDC
# Outline: as §1
# ELF4 = ELF4 (Homo sapiens, UniProt Q99607 1-663); conditions: protein: recombinant; tags: N-terminal GST; dsDNA, one strand shown
# ELF4, sequence (Q99607 whole entry): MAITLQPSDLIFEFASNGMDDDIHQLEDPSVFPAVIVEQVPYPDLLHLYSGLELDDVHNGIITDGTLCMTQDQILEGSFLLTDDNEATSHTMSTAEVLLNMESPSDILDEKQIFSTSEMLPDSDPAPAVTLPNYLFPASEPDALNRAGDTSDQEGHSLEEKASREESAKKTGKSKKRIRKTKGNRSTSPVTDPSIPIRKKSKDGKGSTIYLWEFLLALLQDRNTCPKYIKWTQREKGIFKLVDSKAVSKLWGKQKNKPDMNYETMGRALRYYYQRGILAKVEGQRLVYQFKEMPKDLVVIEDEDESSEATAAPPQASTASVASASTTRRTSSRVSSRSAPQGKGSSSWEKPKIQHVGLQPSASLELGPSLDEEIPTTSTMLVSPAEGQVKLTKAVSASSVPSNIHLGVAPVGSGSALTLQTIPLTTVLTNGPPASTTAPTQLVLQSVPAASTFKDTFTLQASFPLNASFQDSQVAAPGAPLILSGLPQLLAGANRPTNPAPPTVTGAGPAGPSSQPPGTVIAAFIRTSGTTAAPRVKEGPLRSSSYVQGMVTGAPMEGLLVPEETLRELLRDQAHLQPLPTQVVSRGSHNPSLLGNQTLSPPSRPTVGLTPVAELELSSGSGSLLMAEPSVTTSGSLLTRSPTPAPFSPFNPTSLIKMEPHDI
# Outline: as §1
# ELK4 = target: T3, ELK4 (Homo sapiens, UniProt P28324-2 1-405); conditions: protein: recombinant; tags: N-terminal GST; dsDNA, one strand shown
# T3 sequence: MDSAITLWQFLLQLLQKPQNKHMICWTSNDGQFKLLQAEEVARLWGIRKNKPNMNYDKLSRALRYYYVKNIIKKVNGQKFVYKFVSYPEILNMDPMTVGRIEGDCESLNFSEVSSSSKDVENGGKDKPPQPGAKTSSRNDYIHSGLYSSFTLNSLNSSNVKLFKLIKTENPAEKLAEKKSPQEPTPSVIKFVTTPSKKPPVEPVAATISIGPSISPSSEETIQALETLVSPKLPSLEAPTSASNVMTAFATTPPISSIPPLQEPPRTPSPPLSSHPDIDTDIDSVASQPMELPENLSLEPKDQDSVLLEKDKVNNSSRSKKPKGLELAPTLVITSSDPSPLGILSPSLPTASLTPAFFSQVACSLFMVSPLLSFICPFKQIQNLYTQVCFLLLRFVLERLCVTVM
# Outline: as §1
# ETV2 = target: T4, ETV2 (Homo sapiens, UniProt O00321 1-342); conditions: protein: recombinant; tags: N-terminal GST; dsDNA, one strand shown
# T4 sequence: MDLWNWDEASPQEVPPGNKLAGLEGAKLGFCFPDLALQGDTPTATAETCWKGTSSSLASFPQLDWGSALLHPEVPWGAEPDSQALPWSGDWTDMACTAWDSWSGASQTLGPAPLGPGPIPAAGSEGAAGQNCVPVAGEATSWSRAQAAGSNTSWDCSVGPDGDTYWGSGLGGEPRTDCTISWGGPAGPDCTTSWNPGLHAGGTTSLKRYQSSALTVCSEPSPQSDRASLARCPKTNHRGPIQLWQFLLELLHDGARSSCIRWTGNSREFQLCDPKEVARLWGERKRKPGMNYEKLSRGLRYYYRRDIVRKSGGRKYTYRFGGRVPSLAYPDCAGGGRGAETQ
# Outline: as §1
# ELF3 = target: T5, ELF3 (Homo sapiens, UniProt P78545 1-371); conditions: protein: recombinant; tags: N-terminal GST; dsDNA, one strand shown
# T5 sequence: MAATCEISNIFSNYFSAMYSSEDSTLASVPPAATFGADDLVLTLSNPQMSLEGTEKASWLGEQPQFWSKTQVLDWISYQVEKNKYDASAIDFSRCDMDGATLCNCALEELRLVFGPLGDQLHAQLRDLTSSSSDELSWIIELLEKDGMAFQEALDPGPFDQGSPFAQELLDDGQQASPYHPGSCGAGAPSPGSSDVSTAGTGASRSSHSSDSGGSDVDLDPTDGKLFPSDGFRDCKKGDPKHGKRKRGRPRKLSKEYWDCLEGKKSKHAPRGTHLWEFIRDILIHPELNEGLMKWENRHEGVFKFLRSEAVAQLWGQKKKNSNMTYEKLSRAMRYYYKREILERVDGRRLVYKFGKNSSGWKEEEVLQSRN
# Outline: as §1
# CRX = CRX (Homo sapiens, UniProt O43186 1-299); conditions: protein: recombinant; tags: N-terminal GST; dsDNA, one strand shown
# CRX, sequence (O43186 whole entry): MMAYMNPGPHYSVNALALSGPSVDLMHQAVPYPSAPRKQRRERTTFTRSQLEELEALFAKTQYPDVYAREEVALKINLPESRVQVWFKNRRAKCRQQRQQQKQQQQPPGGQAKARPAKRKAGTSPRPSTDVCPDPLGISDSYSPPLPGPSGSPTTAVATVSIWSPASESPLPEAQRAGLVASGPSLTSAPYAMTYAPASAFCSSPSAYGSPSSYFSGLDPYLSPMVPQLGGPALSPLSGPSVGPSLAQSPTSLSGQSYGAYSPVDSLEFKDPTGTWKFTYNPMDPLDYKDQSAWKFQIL
# Outline: as §1
# ETV1 = ETV1 (Homo sapiens, UniProt P50549 1-477); conditions: protein: recombinant; tags: N-terminal GST; dsDNA, one strand shown
# ETV1, sequence (P50549 whole entry): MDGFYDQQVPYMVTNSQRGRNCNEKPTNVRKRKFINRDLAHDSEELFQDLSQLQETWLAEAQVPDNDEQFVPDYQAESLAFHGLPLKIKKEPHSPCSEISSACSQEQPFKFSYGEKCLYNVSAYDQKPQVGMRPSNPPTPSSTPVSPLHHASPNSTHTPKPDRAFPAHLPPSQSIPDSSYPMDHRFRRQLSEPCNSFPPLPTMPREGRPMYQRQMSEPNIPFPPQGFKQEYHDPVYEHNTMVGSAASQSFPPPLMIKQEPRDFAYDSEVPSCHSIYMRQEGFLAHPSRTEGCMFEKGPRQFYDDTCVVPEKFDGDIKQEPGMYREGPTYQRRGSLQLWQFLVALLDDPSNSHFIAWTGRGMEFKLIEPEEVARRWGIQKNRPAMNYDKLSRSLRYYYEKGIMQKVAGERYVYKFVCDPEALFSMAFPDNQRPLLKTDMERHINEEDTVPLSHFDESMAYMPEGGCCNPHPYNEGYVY
# Outline: as §1
sequence,measurement,setting,value
TTTATA,binding signal,FEV,"1.28 fold enrichment (6-mer frequency, TF over GST control)"
same,binding signal,ETV5,"1.24 fold enrichment (6-mer frequency, TF over GST control)"
same,binding signal,HSF1,"1.54 fold enrichment (6-mer frequency, TF over GST control)"
same,binding signal,SPIC,"1.37 fold enrichment (6-mer frequency, TF over GST control)"
same,binding signal,ELF4,"1.36 fold enrichment (6-mer frequency, TF over GST control)"
same,binding signal,ELK4,"1.37 fold enrichment (6-mer frequency, TF over GST control)"
same,binding signal,ETV2,"1.26 fold enrichment (6-mer frequency, TF over GST control)"
same,binding signal,ELF3,"1.36 fold enrichment (6-mer frequency, TF over GST control)"
same,binding signal,CRX,"2.05 fold enrichment (6-mer frequency, TF over GST control)"
same,binding signal,ETV1,"1.31 fold enrichment (6-mer frequency, TF over GST control)"
